Results published in PubChem BioAssay.
Records with an inconclusive call do not appear. Calls of active or inactive are those of the source. Unless noted, the limit is not given here; nearly all actives have AC50 up to about 26 µM.

Columns and labels:
[1] = growth inhibition of DIPG glioma cells, dose response, cell-based, SU-DIPG-XVII, MIPE5.0, CellTiter-Glo, qHTS (AID 1347060); conditions: SU-DIPG-XVII viability, CellTiter-Glo ATP luminescence;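 as to AC50: cells exposed to compound for 48 hours before viability readout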
[2] = growth inhibition of DIPG glioma cells, dose response, cell-based, SU-DIPG-XIII, MIPE5.0, CellTiter-Glo, qHTS (AID 1347064; cut-off not given, nearly all actives have AC50 up to about 23 µM;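 as to AC50: cells exposed to compound for 48 hours before the viability read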); conditions: SU-DIPG-XIII viability, CellTiter-Glo ATP luminescence
[3] = viability loss in pontine glioma line – cell-based, SU-DIPG-XXV, MIPE5.0, CellTiter-Glo, qHTS, dose response (AID 1347065); conditions: CellTiter-Glo ATP luminescence;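 also: cells exposed to compound for 48 hours before ATP readout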
[4] = JHH-DIPG-1 glioma cell viability, MIPE5.0 library, CellTiter-Glo luminescence, qHTS (AID 1347067); conditions: JHH-DIPG-1 glioma viability, CellTiter-Glo ATP luminescence;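 also: cells exposed to compound for 48 hours before readout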
[5] = SU-DIPG-XXV glioma cell viability, MIPE5.0 library, qHTS (AID 1347068; cut-off not given, nearly all actives have IC50 up to about 30 µM;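 as to IC50: cells exposed to compound for 48 hours before viability readout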)

Row | SMILES | outcome [1] | outcome [2] | outcome [3] | outcome [4] | outcome [5] | AC50 [1] | AC50 [2] | AC50 [3] | AC50 [4] | IC50 [5]
1 | NS(=O)(=O)NCCNc1nonc1C(=Nc1ccc(F)c(Br)c1)NO | inactive | inactive | inactive | inactive | inactive |  |  |  |  | 
2 | CN(C)C1CCN(C(=O)c2ccc(NC(=O)Nc3ccc(-c4nc(N5CCOCC5)nc(N5CCOCC5)n4)cc3)cc2)CC1 |  |  |  |  |  | 0.332 µM (active) | 0.833 µM (active) | 0.295 µM (active) | 0.417 µM (active) | 0.742 µM (active)
3 | CCN1CCN(Cc2ccc(NC(=O)Nc3ccc(Oc4cc(NC)ncn4)cc3)cc2C(F)(F)F)CC1 |  |  |  |  |  | 7.42 µM (active) | 3.32 µM (active) | 10.5 µM (active) | 3.72 µM (active) | 7.42 µM (active)
4 | CN1C(=O)[C@@H](NC(=O)c2n[nH]c(Cc3ccccc3)n2)COc2ccccc21 | inactive | inactive | inactive | inactive | inactive |  |  |  |  | 
5 | Cc1c[nH]c2nc(Nc3ccc(N4CCN(C)CC4)c(F)c3)nc(-c3cccc(CC#N)c3)c12 |  |  |  |  |  | 2.35 µM (active) | 4.17 µM (active) | 4.17 µM (active) | 3.72 µM (active) | 3.32 µM (active)
6 | Cc1cn(CCN2CCN(c3ccccc3-c3cc(C#N)cc(C(=O)NCCCN4CCCC4)c3)CC2)c2ccccc12 |  |  |  |  |  | 8.33 µM (active) | 10.5 µM (active) | 7.42 µM (active) | 8.33 µM (active) | 7.42 µM (active)
7 | N#Cc1ccnc(Nc2cc(C3CCN(C4COC4)CC3)cc(N3CCC(F)(F)C3)n2)c1 |  |  |  |  |  | 2.63 µM (active) | 5.25 µM (active) | 1.48 µM (active) | 5.9 µM (active) | 11.8 µM (active)
8 | C=C1C[C@H]2C=Nc3cc(OCCCOc4cc5c(cc4OC)C(=O)N4CC(=C)C[C@H]4C=N5)c(OC)cc3C(=O)N2C1 |  |  |  |  |  | 0.00186 µM (active) | 0.0209 µM (active) | 0.0166 µM (active) | 0.00372 µM (active) | 0.0742 µM (active)
9 | O=C1CC[C@H](N2Cc3c(OCc4ccc(CN5CCOCC5)cc4)cccc3C2=O)C(=O)N1 | inactive | inactive | inactive | inactive | inactive |  |  |  |  | 
10 | Cc1cc2cc(Oc3ccnc(Nc4cccc(CS(=O)(=O)NCCN(C)C)c4)n3)ccc2[nH]1 |  |  |  |  |  | 4.68 µM (active) | 8.33 µM (active) | 5.9 µM (active) | 20.9 µM (active) | 18.6 µM (active)
11 | CN1CC[C@@H](NC(=O)Nc2ccc(C#N)cc2)C[C@@H]1c1nc2ccccc2[nH]1 | inactive | inactive | inactive | inactive | inactive |  |  |  |  | 
12 | O=C(NCC(=O)N1CCCC1)Nc1ccc2cnccc2c1 | inactive | inactive | inactive | inactive | inactive |  |  |  |  | 
13 | CNC(=O)CCc1cc(-c2ccc(-c3ccc(C(F)(F)F)cc3)cc2)n(-c2ccc(N3CCNCC3)cc2)n1 |  |  |  |  |  | 5.25 µM (active) | 7.42 µM (active) | 2.63 µM (active) | 3.72 µM (active) | 9.34 µM (active)
14 | C[C@@H]1CCN(C(=O)N2CCCC2)C[C@@H]1N(C)c1ncnc2[nH]ccc12 | inactive | inactive | inactive | inactive | inactive |  |  |  |  | 
15 | CNC(=O)Cn1cc(-c2ccc3c(c2)C(F)CC32NC(=O)N(CC(=O)N(Cc3ccc(F)cc3)[C@@H](C)C(F)(F)F)C2=O)cn1 (stereo not given in full) | inactive | inactive | inactive | inactive | inactive |  |  |  |  | 
16 | COc1nc(OCc2cccc(-c3ccccc3)c2C)ccc1CNCCNC(C)=O |  |  |  |  |  | 7.42 µM (active) | 8.33 µM (active) | 9.34 µM (active) | 9.34 µM (active) | 14.8 µM (active)
17 | C=CCN1C[C@H](C(=O)N(CCCN(C)C)C(=O)NCC)CC2c3cccc4[nH]cc(c34)C[C@H]21 (stereo not given in full) | inactive | inactive | inactive | inactive | inactive |  |  |  |  | 
18 | CCCCNc1ncc2c(-c3ccc(F)cc3)nn(CC3CCC(N)CC3)c2n1 (stereo not given) |  |  |  |  |  | 8.11 µM (active) | 8.11 µM (active) | 5.12 µM (active) | 8.11 µM (active) | 7.23 µM (active)
19 | C=CC(=O)N1CC[C@@H](Oc2nc(Nc3ccc(N4CCC(N5CCN(C)CC5)CC4)cc3)c(C(N)=O)nc2CC)C1 |  |  |  |  |  | 1.15 µM (active) | 0.811 µM (active) | 0.91 µM (active) | 2.29 µM (active) | 4.56 µM (active)
20 | NC[C@@](O)(c1ccc(Cl)cc1)c1ccc(-c2cn[nH]c2)cc1 | inactive |  |  |  |  |  | 18.6 µM (active) | 13.2 µM (active) | 26.3 µM (active) | 23.5 µM (active)
21 | NC(=O)/C(=C/n1cnc(-c2cc(C(F)(F)F)cc(C(F)(F)F)c2)n1)c1cncnc1 |  |  |  |  |  | 0.417 µM (active) | 2.09 µM (active) | 2.35 µM (active) | 11.8 µM (active) | 3.32 µM (active)
22 | C[C@@H]1CC(=O)Nc2cccc(-c3cnn(C(C)(C)C)c3)c2N1 | inactive | inactive | inactive | inactive | inactive |  |  |  |  | 

Row | SMILES | outcome [1] | outcome [2] | outcome [3] | outcome [4] | outcome [5] | AC50 [1] | AC50 [2] | AC50 [3] | AC50 [4] | IC50 [5]
23 | O=C1Cc2cc(C(=O)NC3C[C@H]4CC[C@@H](C3)N4S(=O)(=O)CC3CCN(CCCC(F)(F)F)CC3)c(Cl)cc2N1 (stereo not given in full) | inactive | inactive | inactive | inactive | inactive |  |  |  |  | 
24 | Nc1ncnc(Nc2ccc(OCc3ccccc3)c(Cl)c2)c1/C=N/OCCN1CCOCC1 |  |  |  |  |  | 23.5 µM (active) | 16.6 µM (active) | 16.6 µM (active) | 18.6 µM (active) | 14.8 µM (active)
25 | COc1c(Nc2ncc(Cl)c(N[C@H]3[C@H](C(N)=O)[C@@H]4C=C[C@@H]3C4)n2)ccc2c1CCC(N1CCOCC1)CC2 (stereo not given in full) |  |  |  |  |  | 4.17 µM (active) | 4.17 µM (active) | 2.95 µM (active) | 8.33 µM (active) | 5.9 µM (active)
26 | O=C1NC(=O)C(c2cnc3ccccn23)=C1c1cn2c3c(cc(F)cc13)CN(C(=O)N1CCCCC1)CC2 |  |  |  |  |  | 1.86 µM (active) | 16.6 µM (active) | 18.6 µM (active) | 20.9 µM (active) | 20.9 µM (active)
27 | CCCC1(CCC)CCC2(CCN(CCCN(CC)CC)C2)CC1 |  |  |  |  |  | 7.42 µM (active) | 4.17 µM (active) | 6.61 µM (active) | 3.72 µM (active) | 10.5 µM (active)
28 | COC(=O)N(CC(=O)O)Cc1cccc(OCc2nc(-c3ccc(Cl)cc3)oc2C)c1 | inactive | inactive | inactive | inactive | inactive |  |  |  |  | 
29 | CCC(C)CNCC(=O)N1CCc2sccc2C1c1cccc(C)n1 (stereo not given) | inactive | inactive | inactive | inactive | inactive |  |  |  |  | 
30 | COc1cc(-c2cn(C)c(=O)c3cnccc23)cc(OC)c1CN(C)C | inactive | inactive | inactive | inactive | inactive |  |  |  |  | 
31 | O=C(O)CCCCN(CCc1ccccc1OCc1ccc(CCc2ccccc2)cc1)Cc1ccc(C(=O)O)cc1 | inactive | inactive | inactive | inactive | inactive |  |  |  |  | 
32 | COc1cc2c(cc1O)CCN[C@]21CS[C@@H]2c3c(OC(C)=O)c(C)c4c(c3[C@H](COC1=O)N1[C@@H]2[C@H]2c3c(cc(C)c(OC)c3O)C[C@@H]([C@@H]1O)N2C)OCO4 |  |  |  |  |  | 0.000382 µM (active) | 0.00135 µM (active) | 0.00152 µM (active) | 0.000679 µM (active) | 0.0241 µM (active)
33 | CNC(=O)c1ccccc1Nc1nc(Nc2ccc3c(c2OC)CCC[C@@H](N2CCN(CCO)CC2)C3)ncc1Cl |  |  |  |  |  | 2.35 µM (active) | 1.48 µM (active) | 0.833 µM (active) | 5.9 µM (active) | 11.8 µM (active)
34 | CN(C)C/C=C/C(=O)Nc1cccc(C(=O)Nc2cccc(Nc3ncc(Cl)c(-c4c[nH]c5ccccc45)n3)c2)c1 |  |  |  |  |  | 0.417 µM (active) | 0.332 µM (active) | 0.263 µM (active) | 0.468 µM (active) | 0.417 µM (active)
35 | C[C@H]1CN(C[C@H](Cc2ccccc2)C(=O)NCC(=O)O)CC[C@@]1(C)c1cccc(O)c1 | inactive | inactive | inactive | inactive | inactive |  |  |  |  | 
36 | C1=C/COCc2cc(ccc2OCCN2CCCC2)Nc2nccc(n2)-c2cccc(c2)COC/1 |  |  |  |  |  | 2.95 µM (active) | 2.95 µM (active) | 2.09 µM (active) | 4.17 µM (active) | 2.95 µM (active)
37 | C=CC(=O)Nc1cc(N2CCN(CC)CC2)ccc1Nc1cc(N(C)C(=O)Nc2c(Cl)c(OC)cc(OC)c2Cl)ncn1 |  |  |  |  | inactive | 14.8 µM (active) | 14.8 µM (active) | 18.6 µM (active) | 20.9 µM (active) | 
38 | Cc1ccccc1-n1nc(-c2c(-c3ccc(F)cc3)nn3c2NC[C@@H](CO)C3)ccc1=O | inactive | inactive | inactive | inactive | inactive |  |  |  |  | 
39 | NC(=O)c1ccc2nc(-c3ccc(C4(N)CCC4)cc3)c(-c3ccccc3)n2n1 |  |  |  |  | inactive | 13.2 µM (active) | 6.61 µM (active) | 7.42 µM (active) | 7.42 µM (active) | 
40 | CO[C@@H]1COCC[C@@H]1N[C@@H]1CC[C@@](C(=O)N2CCc3ncc(C(F)(F)F)cc3C2)(C(C)C)C1 | inactive | inactive | inactive | inactive | inactive |  |  |  |  | 
41 | CN(C)C/C=C/C(=O)Nc1ccc(C(=O)N2CCC[C@@H](Nc3ncc(Cl)c(-c4c[nH]c5ccccc45)n3)C2)cc1 |  |  |  |  |  | 0.59 µM (active) | 0.295 µM (active) | 0.235 µM (active) | 0.332 µM (active) | 0.833 µM (active)
42 | CN1CCN(c2ccc(C(=O)Nc3n[nH]c4ccc(Cc5cc(F)cc(F)c5)cc34)c(NC3CCOCC3)c2)CC1 |  |  |  |  |  | 2.09 µM (active) | 4.17 µM (active) | 2.35 µM (active) | 3.32 µM (active) | 5.25 µM (active)
43 | CCN1CCN(Cc2ccc(NC(=O)c3ccc(C)c(/C=C/c4cnc5[nH]ccc5c4OC)c3)cc2C(F)(F)F)CC1 |  |  |  |  |  | 1.86 µM (active) | 2.35 µM (active) | 2.09 µM (active) | 3.72 µM (active) | 3.72 µM (active)
44 | Cc1ccc(S(=O)(=O)Nc2cc(-c3ccc(C#N)s3)ccc2C)cc1 |  |  |  |  |  | 0.0468 µM (active) | 0.0525 µM (active) | 0.0332 µM (active) | 0.059 µM (active) | 0.0661 µM (active)
